Pf growth 48h: P. falciparum growth inhibition at 48 hours (one generation); P. falciparum luciferase growth in erythrocytes, 48 h; Potency, µM (series often up to 28.7 µM), inactives show at the top dose activity change, negative = inhibition, usual class: inhibitors; actives 5.9% (n = 310,000); AID 504832; note: % is set by controls: 0 for no effect and ±100 for the full control effect
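Compounds are pin-transferred into medium, infected erythrocytes (2% hematocrit, 0.1% parasitemia final) are added, and plates sit one parasite generation at 37 C in 5% CO2. Detection reagent is then added and luminescence measured.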
SARS PLpro yeast: blocks SARS-CoV papain-like protease in a yeast assay; S. cerevisiae expressing SARS-CoV PLpro, growth rescue; actives 0.19% (n = 330,000); Potency, µM (highest dose often 32.9 µM), without a hit: top-dose activity, positive = growth rescue, usual class: activators; AID 485353; calls by dose curve; note: 0% is about no effect; nearly all actives have a fitted effect of over 55% in size
NS1 function inh: blocks influenza NS1 protein function; Potency, µM (highest dose often 46.1 µM), for the others: top-dose activity, positive = more growth; actives 0.4% (n = 270,000); AID 2326; calls by dose curve; note: actives are rising curves; nearly all actives have a fitted effect of over 50% in size
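Growth recovery, yeast-based: influenza A NS1 expressed in S. cerevisiae causes slow growth, and suppressors are detected by OD600. The parent strain without NS1 is used as positive control.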
Pf growth 96h: P. falciparum growth inhibition at 96 hour, primary screen for plastid delayed-death inhibitors; P. falciparum luciferase reporter growth, 96 h; Potency, µM (top dose mostly 28.7 µM), without a hit: at the highest dose activity change, negative = inhibition, most hits filed as inhibitors; actives 6.9% (n = 320,000); note: % is set by controls: 0 for no effect and ±100 for the full control effect
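Delayed-death screen, second-generation endpoint: infected erythrocytes, 2% hematocrit, 0.05% parasitemia final; 96 hours at 37 C, 5% CO2; luciferase detection reagent; luminescence decrease equals reduced growth.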
AMA1 RON2 block: inhibitors of Plasmodium falciparum AMA1-RON2 interaction | AID 720542 | AlphaScreen AMA1-biotinylated RON2 peptide binding | actives 0.2% (n = 360,000) | Potency, µM (titrated, usually from 58.2 µM), inactives show at the highest dose activity change, negative = inhibition, most hits filed as inhibitors;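 note: 0% = vehicle wells and -100% = peptide control; nearly all actives have a fitted effect of over 45% in size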
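AMA1 (3D7) with his tag at 25 nM final met compounds first, then biotinylated RON2 peptide at 25 nM; detection used donor plus acceptor beads, 10 µg/mL apiece, read by AlphaScreen after 30 min at room temperature.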
HCV inh: inhibitors of hepatitis C virus infection; Huh7.5.1 HCVcc-Cre infection, luciferase reporter, 44 h; Potency, µM (titrated, usually from 41.8 µM), for inactives: top-dose activity change, negative = inhibition, hits mostly inhibitors; actives 3.4% (n = 340,000); AID 651820; note: % is set by controls: 0 for no effect and ±100 for the full control effect
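Cells seeded at 1,000/well and cultured 4 h, then compounds added followed by HCVcc-Cre virus (~0.5 moi). After 44 h further culture, luciferase substrate was added, plates held 15 min at room temperature, and luminescence read for 15 sec.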
Starred values were filed as active, the others as inactive; u = inconclusive; x = no result given. Most compounds without a hit are left out; they make up all but 12% or so of the library. Unless noted, calls come from the whole dose curve; as a rule, active = well fitted curve in the direction sought with a large enough effect; inconclusive = small, poorly fitted or top-dose-only effect, or another doubt; inactive = no such curve, though single readings can be large; an effect the other way counts as inactive or inconclusive. Potency is the fitted concentration of half-maximal effect.

SMILES	Pf growth 48h	SARS PLpro yeast	NS1 function inh	Pf growth 96h	AMA1 RON2 block	HCV inh
O=C1c2c(O)ccc(O)c2C(=O)c2c(NCCNCCO)ccc(NCCNCCO)c21	0.828µM*	x	-43.9%	0.928µM*	10µM*	1.12µM*
CCCc1cc(=O)[nH]c(SCC(=O)Nc2ccc(Br)cc2Br)n1	38.7%	2.3%	x	9.0%	3.8%	9.1%
CN(C)CCCN(C(=O)c1ccco1)c1nc2ccc(Cl)cc2s1	0.3%	-0.6%	-1.6%	-16.0%	-25.8%	25.1µM*
CC(=O)NC(CC(=O)N(Cc1ccccc1)c1ccc(C)cc1)c1ccccc1 (stereo not given)	u	2.0%	-4.0%	13.1µM*	10.8%	x
Cc1cc(C)n(-c2nc3c(c(=O)[nH]c(=O)n3C)n2CCc2ccccc2)n1	-17.3%	-0.1%	-3.8%	3.0%	0.0%	2.8%
O=C(CN1CCOCC1)NNC(=S)Nc1ccccc1	-20.3%	-0.6%	5.3%	13.1µM*	53.9%	11.0%
O=C(N/N=C/c1ccc[nH]1)c1cccc(Br)c1	1.9%	-7.8%	-9.0%	13.1%	69.6%	4.47µM*
CCC1=C(OC(=O)N(CC)CC)N2C(=O)OC(=NCCOC)[C@]2(Cc2ccccc2)[C@H]2C1=CC[C@H]1C(=O)N(CC(=O)OC)C(=O)[C@H]12	9.28µM*	1.5%	-0.8%	u	-7.9%	16.4%
Cc1[nH]n2c(=O)cc(Cc3ccccc3)nc2c1C#N	-7.3%	1.3%	2.0%	10.4µM*	0.0%	13.4%
O=c1oc2ccccc2c(NC(c2ccccc2)c2ccccc2)c1[N+](=O)[O-]	10.4µM*	5.6%	12.5%	162.8%	-25.7%	-9.2%
COc1ccc(OC)c(C(c2nnnn2CC2CCCO2)N2CCN(C)CC2)c1 (stereo not given)	8.1%	2.7%	-7.0%	-21.8%	6.3%	-6.5%
CCC(C(=O)NCc1ccco1)N(C(=O)CNS(=O)(=O)c1ccccc1)c1ccccc1C (stereo not given)	-8.8%	0.5%	-4.5%	-5.8%	-9.5%	-8.1%
CCN(CC)CCN(C(=O)c1ccc2c(c1)CCCC2)c1nc2ccc(F)cc2s1	u	1.6%	x	u	-16.2%	u
C/C(=N\N(Cc1ccccc1)c1ccccc1)c1cccnc1	8.28µM*	-2.2%	x	13.1µM*	-19.6%	-3.8%
O=C(NCCNS(=O)(=O)c1ccccc1Cl)c1cc(OCC(F)(F)F)ccc1OCC(F)(F)F	u	-5.0%	13.1%	11.7µM*	42.5%	2.8%
O=C(Cc1cccc2ccccc12)NCC(=O)N1CCN(Cc2cccc(C(F)(F)F)c2)CC1	-6.2%	-1.2%	x	-15.8%	2.3%	5.62µM*
O=c1[nH]c(C2CCN(S(=O)(=O)c3ccc(C(F)(F)F)cc3)CC2)nc2c1nnn2Cc1ccccc1	u	-3.6%	u	u	-7.1%	-3.1%
COc1ccc(Cl)cc1NC(=O)C/C(C)=N/NC(=O)c1ccccc1Cl	-8.6%	-0.9%	6.1%	13.1µM*	71.4%	7.5%
CC1(C)C(N(O)C(=O)Nc2ccc(Cl)cc2)N(c2ccc(Cl)cc2)C(=O)N1CC(=O)NN (stereo not given)	x	13.1%	u	10.4µM*	48.2%	u
CCOc1ccc(Cc2nc(-c3nonc3N)no2)cc1OCC	-9.5%	-1.6%	0.4%	1.47µM*	7.2%	u
CS(=O)(=O)N(CC(=O)N1CCc2ccccc2C1)c1cccc(Br)c1	x	x	x	x	-8.4%	14.0%
COc1ccc2[nH]c3c(c2c1)CCN1C(=O)C(CC(=O)NCc2ccc(OC)c(OC)c2)C[C@H](C(=O)N2CCOCC2)[C@@]31CCC1CCCC1 (stereo not given in full)	x	5.1%	x	x	-18.6%	u
CC(=O)N1CCN(S(=O)(=O)c2cccc(C(=O)NNC(=O)c3ccc(Br)cc3)c2)CC1	x	x	x	x	12.0%	3.7%
CCN(CC)CCn1c(NC(=O)c2ccc(C)cc2)nc2ccccc21	121.3%	-5.0%	1.3%	6.57µM*	62.6%	u
Cc1ccc(C)c(NC(=S)/C(=C(\[O-])c2ccc(Cl)s2)[n+]2ccccc2)c1	u	0.4%	x	5.86µM*	-1.0%	-11.6%
CCOC(=O)Cc1cc(-c2ccc(OC)cc2)nc2ccc3ccccc3c12	-22.5%	18.5%	10.2%	340.3%	13.5%	u
Cc1ccc(S(=O)(=O)N2CCOCC2)cc1C(=O)Nc1ccccc1N1CCOCC1	-14.0%	-0.4%	x	-29.3%	3.1%	14.7%
